Compounds with a hit are over-represented: about 4.5% of the library has one in this group of screens.
Mdm2-MdmX inh: inhibitors of human Mdm2/MdmX interaction; O15151+Q00987; SaOS-2 split-luciferase Mdm2/MdmX complementation, luminescence; inhibition, % at 8 µM; actives 3% (n = 330,000); AID 485346;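 active means inhibition of at least 50% at 8 µM in the primary screen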
Jurkat NFkB inh: inhibitors of the PMA/ionomycin-induced NF-kB reporter in Jurkat cells; PMA/ionomycin-induced NF-kB luciferase reporter, luminescence; inhibition, % at 4 µM; actives 0.53% (n = 330,000); AID 435003; in the data active means inhibition above about 50%
Gli-Sufu block: antagonists of Gli-Sufu signaling. Sufu-KO-LIGHT fibroblasts, Gli luciferase reporter luminescence. inhibition, % at 5 µM. actives 0.74% (n = 340,000). AID 588413;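 active means inhibition above about 55%, limit read from the data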;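 further: 0% = DMSO-treated cells and 100% = wells with medium but no cells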
697 NFkB inh: lowers PMA/ionomycin-induced NF-kB signal in 697 B cells. actives 0.33% (n = 330,000). 697 B-cell NF-kB luciferase reporter, 16 h. inhibition, % at 4 µM; in the data active means inhibition above about 35%
Beta apoptosis: beta cell apoptosis inhibition | protection from apoptosis, % (test concentration not listed) | actives 0.8% (n = 300,000) | INS-1E cytokine-induced death, ATP luminescence, 48 h; percent of positive-control rescue, neutral wells zero;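 active means Every replicate reaches about 75%, or at least half do and their mean reaches it too, limit read from the data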;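 further: 0% = cytokine-treated negative control wells and 100% = positive control rescue; higher means more ATP so stronger rescue from cytokine killing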
CSC inhib: blocks cancer stem cells | cancer stem cell-like cells viability, luminescence | inhibition, % at 7.5 µM | actives 1.1% (n = 300,000); in the data active means inhibition above about 75%; tested in HMLE shEcad cells
Mdm2 MdmX conf: confirmation of human Mdm2/MdmX interaction inhibitors | inhibition, % at 8 µM | AID 489028 | Mdm2-MdmX binding, luminescent assay | actives 55% (n = 10,000) | shares compounds with Mdm2-MdmX inh; in the data active means inhibition above about 40%
FLuc counter: counter-screen for Mdm2/MdmX inhibitors: full-length luciferase | inhibition, % at 8 µM | AID 504607 | shares compounds with Mdm2-MdmX inh | SaOS-2 full-length luciferase counterscreen, luminescence | actives 77% (n = 6,200);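 active means mean inhibition at 8 µM reaching about 37%, which flags the compound as non-specific, limit read from the data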;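 further: p53-null SaOS-2 cells with luciferase driven by a doxycycline-inducible promoter; compound on cells about two nights before reading with doxycycline added after day one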
Starred values were filed as active, the others as inactive; ? = inconclusive; / = no result given.

SMILES | Mdm2-MdmX inh | Jurkat NFkB inh | Gli-Sufu block | 697 NFkB inh | Beta apoptosis | CSC inhib | Mdm2 MdmX conf | FLuc counter
O=S(=O)(c1ccc(-c2cnc(C3CC3)o2)cc1)N1CCN(c2ccccc2)CC1 | 59* | 21 | 6 | -5 | 8 | -9 | 2 | /
O=S(=O)(Nc1cccc2ccccc12)c1ccccc1 | -10 | -15 | 36 | -2 | / | / | / | /
CC(=O)Nc1ccc(NC(=O)COc2ccc(-c3ccc(C#N)cc3)cc2)cc1 | 9 | 1 | 17 | 11 | 3 | -8 | / | /
CN(C)c1ccc(/C=N/NC(=O)c2ccc3c(c2)OCO3)cc1 | 6 | 10 | -31 | -15 | 3 | 7 | / | /
Cc1ccc(C(NC(=O)NC(C)c2ccccc2)C(Cl)(Cl)Cl)cc1F (stereo not drawn) | 55* | 11 | 2 | 24 | 17 | -1 | 58* | 40*
Cc1nn(-c2ccccc2)c(Cl)c1/C=N/NC(N)=O | 25 | -11 | -23 | -13 | 1 | 8 | / | /
O=C(Nc1ccc(OC(=O)c2ccccc2)c(-c2nc3ccccc3s2)c1)c1ccccc1 | 68* | -3 | 8 | 12 | 2 | -6 | 32 | /
Cc1ccc(N/N=C(\C#N)C(N)=S)cc1C | 64* | 18 | 12 | -7 | -4 | 21 | 53* | 72*
CCN(CC)CCN(C(=O)CCS(=O)(=O)c1ccccc1)c1nc2c(C)cc(C)cc2s1 | 51* | 1 | 14 | 12 | 2 | -1 | 37 | 87*
Oc1c(I)cc(I)c2cccnc12 | 93* | 14 | 39 | -13 | / | / | 72* | 39*
COc1ccc(C2/C(=C(/O)c3ccc4c(c3)CC(C)O4)C(=O)C(=O)N2CCN2CCOCC2)cc1OC (stereo not drawn) | 18 | 11 | -8 | -5 | / | / | / | /
CCOc1ccc(NC(=O)Cn2nnc(C(=O)NCc3ccc4c(c3)OCO4)c2N)cc1 | 52* | 10 | -13 | 10 | / | -4 | 18 | /
Cc1cccc(OCCn2c(NC(=O)c3ccco3)nc3ccccc32)c1 | 51* | 5 | 4 | -47 | 50 | 24 | 41* | 59*
N/C(=N\OC(=O)N1c2ccccc2Sc2ccccc21)c1ccccc1 | 20 | 7 | 6 | 2 | 10 | 1 | / | /
CC(C)Cc1nnc(NC(=O)C2=COCCO2)s1 | 9 | -27 | -44 | -68 | 0 | -7 | / | /
CCNc1nc(NCC)n2c(SCC(=O)Nc3cccc(Cl)c3)nnc2n1 | 11 | 0 | 2 | 5 | -1 | -11 | / | /
CCCSCCCNC(=O)CN1C(=O)COc2ccc(S(=O)(=O)N3CCCC3)cc21 | 16 | -12 | 14 | 8 | / | / | / | /
Cc1ccc(C(=O)NCCN2C3=NC[C@@H](Cc4ccccc4)N3C[C@H]2Cc2ccc(O)cc2)cc1Br | 81* | -4 | 17 | 13 | 12 | 39 | 25 | /
COC(=O)c1ccccc1S(=O)(=O)NNC(=O)Nc1ccccc1 | 69* | 1 | 31 | 15 | -3 | -9 | 50* | 75*
C=C[C@H](CC(C)C)N(Cc1ccccc1)S(=O)(=O)N(Cc1ccc(OC)cc1)[C@H](C=C)CC(C)C | 58* | -6 | 9 | -5 | 115* | 5 | 0 | /
COc1cccc(CNC(=O)C2CCN(S(=O)(=O)N3CCC4(CC3)OCCO4)CC2)c1 | 11 | -4 | -13 | -12 | -2 | -6 | / | /
C[C@@]12CCC=C[C@H]1[C@H](c1ccc3ccccc3c1Br)N(Cc1ccccc1)C2=O | 50* | 7 | 2 | -2 | 6 | / | 9 | /
CCc1nc2ccccc2c(C(=O)OCC(=O)Nc2cccc(S(=O)(=O)N3CCOCC3)c2)c1C | 66* | 32 | 23 | 4 | 0 | 3 | 75* | 45*
CCCOC(=O)C(C)n1cnc2scc(-c3ccc(C)cc3)c2c1=O (stereo not drawn) | -7 | -28 | 45 | -42 | -2 | 5 | / | /
O=P(c1ccccc1)(c1ccccc1)c1nc(-c2ccccc2)oc1NCc1ccccc1 | 60* | 4 | -2 | 18 | -4 | -3 | 5 | /
SMILES | Mdm2-MdmX inh | Jurkat NFkB inh | Gli-Sufu block | 697 NFkB inh | Beta apoptosis | CSC inhib | Mdm2 MdmX conf | FLuc counter
CCS(=O)(=O)c1ccc(N=Nc2ccc(O)c3ncccc23)c(OC)c1 | 75* | 16 | 6 | -4 | / | / | 69* | 32
CC(=O)c1ccc(NC(=O)CN2CCN(CC(=O)Nc3ccc(C(C)=O)cc3)CC2)cc1 | -6 | -4 | -15 | 0 | / | / | / | /
Cc1ccc(F)cc1NC(=O)CSc1nc(Nc2ccccc2)nc(N2CCOCC2)n1 | 74* | 6 | 12 | -12 | -10 | -6 | 17 | /
CCCCC1C(=O)N(c2ccccc2)N(c2ccc(O)cc2)C1=O (stereo not drawn) | 98* | 16 | 9 | -48 | / | 33 | 36 | 8
COc1ccc(COc2cc(-c3cccc(OC)c3)nc3ccc(NC(=O)c4ccc(OC)cc4)cc23)cc1 | 52* | 31 | 19 | 21 | 25 | 62 | 40* | 62*
Cc1ccc(NC(=O)c2ccc([N+](=O)[O-])s2)cc1S(=O)(=O)N1CCOCC1 | 65* | 8 | 11 | 3 | -8 | 25 | 25 | /
COCCn1c(C)cc(C(=O)CSc2nc3ccccc3o2)c1C | -81 | -94 | -84 | -221 | -4 | -9 | / | /
Cc1[nH]n(C2=NCCS2)c(=O)c1N=Nc1cccc(C(F)(F)F)c1 | 56* | 3 | 26 | 15 | 94* | 50 | 56* | 36*
COCCN=C1N[C@@H](c2cccc(C(F)(F)F)c2)C(C(=O)OC)=C(C)N1Cc1ccccc1 | 45 | 12 | -2 | -1 | 5 | 4 | / | /
Cn1c2ccccc2c2ccc3c(c21)C(=O)C=CC3=O | / | / | 9 | / | / | / | / | /
O=C(Nc1cccc(-c2cn3ccccc3n2)c1)c1cccc(Cl)c1 | 75* | -19 | -37 | -43 | 58 | ? | -8 | /
CCN1C(=O)C(O)(C2COC(C)(C)CC2=O)c2cc(Br)ccc21 (stereo not drawn) | 55* | -5 | / | -7 | -3 | 36 | 52* | 68*
COc1ccc(NC(=O)c2cc3c(-c4ccc(OC)c(OC)c4)nn(C)c3s2)cc1OC | 97* | -6 | 6 | 17 | 23 | 43 | 67* | 50*
COc1ccc(COc2cc(-c3cccc(OC)c3)nc3ccc(NC(=O)c4cccnc4)cc23)cc1 | 63* | 17 | 9 | 35 | 12 | 38 | 55* | 69*
Cn1c(N2CCN(C(c3ccccc3)c3ccccc3)CC2)nc2c1c(=O)[nH]c(=O)n2C | 60* | 24 | 8 | 13 | 4 | 19 | 58* | 87*
